Sampled rows, rich in hits. Any-hit rate of the full collection: about 2.8%.
Pol eta inh-1 = DNA polymerase eta (human) inhibition; Q9Y253; recombinant Pol eta, fluorescent DNA replication assay; Potency, µM (series often up to 114 µM), without a hit: at the top dose activity change, negative = inhibition, most hits filed as inhibitors; 390,000 tested, 1.2% active; AID 588591; also: potency is read from the fitted curve at half-maximal effect; % is scaled to controls: 0 for no effect and ±100 for the full control effect
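Pol eta (10 nM) was preincubated with compounds for 15 min at room temperature, after which fluorescent replication substrate (50 nM final) was added to start the reaction. Fluorescence was read kinetically at 0 and 10 min.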
Pol iota inh = inhibitors of human DNA polymerase iota; Q9UNA4; Pol iota fluorescent replication assay, 10 min; Potency, µM (highest dose often 115 µM), for inactives: at the highest dose activity, negative = inhibition, actives largely listed as inhibitors; 390,000 tested, 1% active; also: potency is read from the fitted curve at half-maximal effect
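Pol iota at 10 nM preincubated 15 min with compounds at room temperature; reaction started with fluorescent substrate, 50 nM final. Fluorescence read kinetically at 0 and 10 min; buffer-only wells as negative control.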
WRN inhibitor = blocks human WRN helicase; Q14191; WRN helicase unwinding, fluorescent forked duplex, kinetic; Potency, µM (doses to about 114 µM), without a hit: at the top dose activity change, negative = inhibition, hits mostly inhibitors; 360,000 tested, 0.46% active; AID 651768; also: potency is read from the fitted curve at half-maximal effect; % is scaled to controls: 0 for no effect and ±100 for the full control effect; nearly all actives have a fitted effect of over 55% in size
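WRN at 20 nM final preincubated with compound 15 min at room temperature; reaction started with 100 nM fluorophore/quencher forked duplex oligonucleotide and 2 mM ATP final. Unwinding followed kinetically by red fluorescence (ex 525, em 598 nm).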
PI5P4Ka inh = PI5P4K alpha (human) kinase inhibition | P48426 | PI5P4Kalpha enzyme, ADP-Glo luminescence, 60 min; active compounds read low | max response, % | 330,000 tested, 1.2% active | AID 652105; active = max response of -50% or lower; inconclusive = between -30% and -50%; inactive = -30% or higher; also: value at the top dose of about 77 µM; % is scaled to controls: 0 for no effect and ±100 for the full control effect
Target sequence (P48426 whole entry, looked up): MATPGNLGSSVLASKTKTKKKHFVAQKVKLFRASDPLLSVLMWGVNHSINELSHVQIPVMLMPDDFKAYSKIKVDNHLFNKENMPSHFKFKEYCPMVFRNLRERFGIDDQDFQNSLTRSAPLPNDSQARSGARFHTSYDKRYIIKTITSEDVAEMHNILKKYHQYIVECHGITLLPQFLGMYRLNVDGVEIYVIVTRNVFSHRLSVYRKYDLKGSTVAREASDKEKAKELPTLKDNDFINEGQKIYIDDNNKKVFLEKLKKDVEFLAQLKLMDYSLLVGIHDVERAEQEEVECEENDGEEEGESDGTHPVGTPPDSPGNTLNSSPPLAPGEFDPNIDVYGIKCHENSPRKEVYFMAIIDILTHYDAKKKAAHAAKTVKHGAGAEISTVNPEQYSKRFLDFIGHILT
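Human PI5P4Kalpha with substrate in 0.038 M HEPES pH 7.4, 0.28 mM EGTA, 0.1% CHAPS, 5% DMSO; reaction started with 5 microM ATP (final), 60 min at room temperature. ADP formed read by ADP-Glo luminescence.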
POLB inh = DNA polymerase beta (human) inhibition. P06746. Potency, µM (series often up to 114 µM), without a hit: top-dose activity change, negative = inhibition, most hits filed as inhibitors. Pol beta primer extension/strand displacement, fluorescence kinetic. AID 485314. 340,000 tested, 1.3% active; also: potency is read from the fitted curve at half-maximal effect; % is scaled to controls: 0 for no effect and ±100 for the full control effect
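Preincubation: enzyme (10 nM) with compound, 15 min, RT. Reaction: substrate added to 50 nM final. Reads: 0 and 10 min. Analysis: normalized, Hill fit.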
Pol kappa inh-1 = inhibitors of human DNA polymerase kappa; Q9UBT6; purified Pol kappa, fluorescent DNA synthesis assay, 10 min; Potency, µM (titrated, usually from 107 µM), inactives show at the highest dose activity, negative = inhibition, usual class: inhibitors; 400,000 tested, 0.53% active; also: potency is read from the fitted curve at half-maximal effect; % is scaled to controls: 0 for no effect and ±100 for the full control effect
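Inhibition of 10 nM Pol kappa is measured by a fluorescent read-out at 0 and 10 min following addition of 50 nM substrate (final), with a 15-min room-temperature compound preincubation.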
Pol kappa inh-2 = confirmation of human DNA polymerase kappa inhibitors; shares compounds with Pol eta inh-1; purified Pol-kappa, fluorescent strand-displacement substrate; Potency, µM, usual class: inhibitors; 920 tested, 76% active; also: potency is read from the fitted curve at half-maximal effect
Pol eta inh-2 = Pol eta (human) inhibition, cherry-pick confirmation; shares compounds with Pol eta inh-1; Pol eta primer extension, TAMRA/BHQ fluorescence, 10 min; Potency, µM, usual class: inhibitors; 2,600 tested, 64% active; AID 720502; also: potency is read from the fitted curve at half-maximal effect
Active calls of the source: *; ? = inconclusive; . = no result given; [ ] = remark or other dose. Unless noted, calls follow the shape of the dose curve; as a rule, active = well fitted curve in the direction sought with a large enough effect; inconclusive = small, poorly fitted or top-dose-only effect, or another doubt; inactive = no such curve, though single readings can be large; an effect the other way counts as inactive or inconclusive.

SMILES	Pol eta inh-1	Pol iota inh	WRN inhibitor	PI5P4Ka inh	POLB inh	Pol kappa inh-1	Pol eta inh-2	others
CC1=NOC(=O)/C1=C\c1ccc(-c2ccc(Br)cc2)o1	20µM*	?	?	?	32µM*	-14%	85*
O=C(Nc1ccc(Br)cc1Cl)c1cnccn1	40µM*	?	?	.	5%	-34%	76*
CCOC(=O)c1c(C)[nH]c(C)c1S(=O)(=O)N(C)CC(=O)Nc1ccc(C)cc1C	-18%	21%	.	.	29%	11%	.
CCOC(=O)c1ccccc1NC(=O)c1ccc2c(SCC(=O)O)c3c(nc2c1)CCCC3	50µM*	-11%	-16%[11.6 µM]	-11	2%	-13%	76*
COc1ccc(C(=O)NNC(=O)Cc2coc3cc(OC)ccc23)cc1	20µM*	?	-35%	?	.	?	?
O=C(N/N=C/c1cc(Br)c(O)c(Br)c1O)c1ccc2c(c1)OCCO2	?	?	-8%[11.6 µM]	-56*	40µM*	-39%	?	Pol kappa inh-2=34*
Cc1c(C(=O)O)sc2nc3n(c(=O)c12)CCC3	7.9µM*	11µM*	-30%	?	18µM*	?	60*
Cc1nc([N+](=O)[O-])cn1CC(O)c1ccc2c(c1)OCO2 (stereo unspecified)	.	?	.	.	.	-18%	.
Nc1c2c(=O)oc(-c3ccccc3)cc2nn1-c1ccccc1	-6%	-1%	-16%	.	17%	-8%	.
COc1ccc(-c2nc3nc(C)cc(Nc4cccc(C(F)(F)F)c4)n3n2)cc1	?	-17%	.	.	?	-7%	.	Pol kappa inh-2=19*
O=C(N/N=C/c1coc2ccc(Cl)cc2c1=O)c1ccc(O)cc1	-8%	8%	-1%	-19	?	-1%	.
CC(=O)Oc1ccc(C(=O)Nc2cccc(C(=O)c3cccc(NC(=O)c4ccc(OC(C)=O)cc4)c3)c2)cc1	3.2µM*	7.9µM*	?	6	13µM*	?	54*
O=C(Cn1nc2c(cc1=O)CCCC2)Nc1ccccc1C(F)(F)F	-14%	8%	.	.	15%	-3%[60.1 µM]	.
O=C(COC(=O)/C=C/c1ccco1)Nc1ccc(F)cc1Cl	?	?	-24%[11.6 µM]	-17	22µM*	?	?
CCCC(=O)OCC(=O)Nc1ccc2[nH]c(=O)[nH]c2c1	-7%	-18%	-26%	-12	-5%	-18%	.
Clc1ccc(-c2nnc3sc(Cc4cccs4)nn23)c(Cl)c1	-17%	12%	-3%	-29	?	-13%	.
NC(=S)n1[nH]c(-c2ccc([N+](=O)[O-])cc2)c(N=Nc2ccccc2[N+](=O)[O-])c1=O	6.3µM*	?	-21%[11.6 µM]	-21	16µM*	-3%	.	Pol kappa inh-2=8.4*
CC(c1ccccc1)N1C(=O)c2ccc(C(=O)Nc3ccc(Br)cc3C(=O)O)cc2C1=O (stereo unspecified)	50µM*	-13%	-15%[11.6 µM]	-57*	14%	-8%	76*
Cc1c(C(=O)NNC(=O)c2ccccc2O)oc2ccc(Br)cc12	?	?	?	?	.	-9%	.
CCCCN1Cc2c(nc3cc(-c4ccco4)[nH]n3c2=O)C1=O	?	?	-11%	?	25µM*	?	30*
COc1ccc(CCNC(=O)c2ccc3c(c2)N(Cc2ccc(Cl)cc2)C(=O)c2ccccc2S3)cc1OC	-6%	-9%	.	.	-2%	-6%[60.1 µM]	.
Cc1ccc(/C=N/NC(=O)c2ccc(-n3cnnn3)cc2)cc1	-5%	-18%	-8%	2	.	-14%	.
COc1cccc(/C=N/Nc2ccc(C(=O)O)cc2)c1O	-22%	-8%	0%	-21	24%	-4%	.
O=C(OCc1cn([C@H]2CN(CC3CCCCC3)[C@@H](c3ccccc3)C[C@@H]2O)nn1)c1ccccc1	-24%	.	-4%	5	.	.	.
COc1ccc(C(=O)Nc2ccc(S(=O)(=O)Nc3nccc(C)n3)cc2)cc1	-10%	-14%	-1%	-8	32%	-10%	.
SMILES	Pol eta inh-1	Pol iota inh	WRN inhibitor	PI5P4Ka inh	POLB inh	Pol kappa inh-1	Pol eta inh-2	others
Cc1nc2ccccc2n2c(O)c(CC(=O)O)cc12	79µM*	?	?	.	?	?	?	Pol kappa inh-2=67*
CCN(Cc1ccccc1)Cc1c(O)ccc2c(=O)c(-c3ccc(Cl)cc3)coc12	-18%	7%	.	.	15%	-5%	.
CCn1c(SCC(=O)c2ccc(O)c(O)c2)nnc1-c1ccc(C)cc1	10µM*	-51%	13µM*	?	-46%	28µM*	60*	Pol kappa inh-2=?
CN(C)CCNS(=O)(=O)c1ccc2c3c(cccc13)C(=O)N2	-16%	32%	-2%	-1	4%	-4%	.
CC(C)Sc1nc2sc3c(c2c2nnc(SCC(=O)NCc4ccco4)n12)CCCC3	4.5µM*	?	-13%[11.6 µM]	?	-11%	-18%	67*
Cc1ccc2c(c1)c(=O)c1ccccc1n2CCCC(=O)Nc1ccc(Cl)cc1C	89µM*	-12%	.	.	?	2%	.	Pol kappa inh-2=?
CC(=O)Nc1ccc(NC(=O)CSc2nnc(NC(=O)c3ccc(Br)o3)s2)cc1	14µM*	?	56µM*	-28	50µM*	-29%	?	Pol kappa inh-2=?
NS(=O)(=O)OCC(Cc1ccccc1)N1C(=O)c2ccccc2C1=O (stereo unspecified)	-13%	35%	-1%	4	0%	-10%	.
COc1ccccc1/C=C1\S/C(=N/NC(=O)c2cccc(Br)c2)NC1=O	40µM*	6%	?	?	-27%	-22%	?
COc1ccc(C2=Nn3c(nnc3-c3ccccc3Cl)SC2)cc1OC1CCCC1	-4%	-29%	.	.	.	?	.	Pol kappa inh-2=17*
CC(=O)OCON[N+]([O-])=NC(C)C	.	24%	.	.	.	-11%	.
CCCCn1c(O)c(/C=C/C=C/C=Nc2ccccc2)sc1=S	-28%	1%	-21%	?	?	?	.
COc1cccc(CCNC(=O)CCCC(=O)c2ccccc2)c1	-8%	?	3%	1	0%	11%	.
O=c1cc(-c2ccc(O)cc2)oc2c([C@@H]3O[C@H](CO)[C@@H](O)[C@H](O)[C@H]3O)c(O)c([C@@H]3O[C@H](CO)[C@@H](O)[C@H](O)[C@H]3O)c(O)c12	-8%	-1%	-4%	-2	-29%	-19%	.
O=Cc1cn(CCC(=O)O)nc1-c1cc2ccccc2o1	20µM*	?	-16%[57.1 µM]	-10	18µM*	?	?	Pol kappa inh-2=21*
